In publication PMC4081100, “A DNA-binding-site landscape and regulatory network analysis for NAC transcription factors in Arabidopsis thaliana” one finds binding signal data, which are given here for eight sequences.

Common to all, as to assay: universal protein binding microarray (PBM); transcription factors of Arabidopsis thaliana; high values mean tight binding
The target of one assay is T1, GST-ANAC092(1-176) (Arabidopsis thaliana, UniProt Q9FKA0 1-176).
T1 sequence: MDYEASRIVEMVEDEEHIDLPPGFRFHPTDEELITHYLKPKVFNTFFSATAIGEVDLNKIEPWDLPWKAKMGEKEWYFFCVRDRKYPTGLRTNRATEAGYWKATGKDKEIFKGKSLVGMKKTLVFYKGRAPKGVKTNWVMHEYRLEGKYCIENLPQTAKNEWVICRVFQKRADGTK
The conditions noted are these: protein: recombinant; tags: GST; chain copies: 2; dsDNA, one strand shown. The gist of the method: (§1)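 Binding is expressed as the normalised enrichment score (E-score). Proteins carrying a GST tag, whether NAC-domain, full-length or DNA-binding-domain forms, were induced in cells, and zinc acetate was added for zinc-finger proteins. After purification on glutathione–Sepharose 4B and quantification by A280 or anti-GST western blot, each was applied in duplicate at 200 to 500 nM final to custom all-10-mer Agilent 4 × 180K arrays made double-stranded by primer extension. Gapped and ungapped 8-mers were scored.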

The next assay addresses T2, GST-ANAC055(1-171) (Arabidopsis thaliana, UniProt Q9LDY8 1-171).
T2 sequence: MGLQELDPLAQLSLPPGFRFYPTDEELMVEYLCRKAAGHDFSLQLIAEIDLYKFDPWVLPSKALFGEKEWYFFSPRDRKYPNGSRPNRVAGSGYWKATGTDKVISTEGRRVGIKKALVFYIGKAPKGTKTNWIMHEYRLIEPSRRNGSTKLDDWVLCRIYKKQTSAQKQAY
The note with it: protein: recombinant; tags: GST; chain copies: 2; dsDNA, one strand shown. The gist of the method: as §1

In the next assay the target is T3, GST-ATAF1 NAC domain (Arabidopsis thaliana, UniProt Q39013 7-158).
T3 sequence: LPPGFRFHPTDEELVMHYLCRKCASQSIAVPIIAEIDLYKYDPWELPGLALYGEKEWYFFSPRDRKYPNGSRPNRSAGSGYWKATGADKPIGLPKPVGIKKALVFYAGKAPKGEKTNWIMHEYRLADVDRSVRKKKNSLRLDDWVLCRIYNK
The note with it: protein: recombinant; tags: GST; chain copies: 2; dsDNA, one strand shown. The gist of the method: as §1

For assay [1], the target named is T4, GST-ANAC092(1-285) full length (Arabidopsis thaliana, UniProt Q9FKA0 1-285).
T4 sequence: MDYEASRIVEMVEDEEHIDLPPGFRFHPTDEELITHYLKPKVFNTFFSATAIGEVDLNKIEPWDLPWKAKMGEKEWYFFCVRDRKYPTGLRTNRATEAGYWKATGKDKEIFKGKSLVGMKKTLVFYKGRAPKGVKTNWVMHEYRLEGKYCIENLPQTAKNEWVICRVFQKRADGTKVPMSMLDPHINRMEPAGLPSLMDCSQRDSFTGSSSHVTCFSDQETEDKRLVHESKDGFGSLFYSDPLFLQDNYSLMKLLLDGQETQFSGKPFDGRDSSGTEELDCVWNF
The note with it: protein: recombinant; tags: GST; chain copies: 2; dsDNA, one strand shown. The gist of the method: as §1

For the next assay, the target named is T5, GST-NAP(1-166) (Arabidopsis thaliana, UniProt O49255 1-166).
T5 sequence: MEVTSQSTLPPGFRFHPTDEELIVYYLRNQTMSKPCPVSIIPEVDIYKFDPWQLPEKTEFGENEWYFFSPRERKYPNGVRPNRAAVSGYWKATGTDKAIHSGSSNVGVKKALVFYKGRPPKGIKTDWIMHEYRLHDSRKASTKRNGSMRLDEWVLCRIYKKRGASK
The conditions noted are these: protein: recombinant; tags: GST; chain copies: 2; dsDNA, one strand shown. The gist of the method:
as §1

The next assay has as its target T6, GST-NST2(1-184) (Arabidopsis thaliana, UniProt Q9M274 1-184).
T6 sequence: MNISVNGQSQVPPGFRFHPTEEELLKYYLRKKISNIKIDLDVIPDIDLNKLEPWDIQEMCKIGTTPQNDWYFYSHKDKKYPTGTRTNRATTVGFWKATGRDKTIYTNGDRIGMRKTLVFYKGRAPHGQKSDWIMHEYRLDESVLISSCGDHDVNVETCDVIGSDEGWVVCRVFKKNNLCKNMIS
The conditions noted are these: protein: recombinant; tags: GST; chain copies: 2; dsDNA, one strand shown. The gist of the method:
as §1

A further assay deals with T7, GST-SND1(1-203) (Arabidopsis thaliana, UniProt Q9LPI7 1-203).
T7 sequence: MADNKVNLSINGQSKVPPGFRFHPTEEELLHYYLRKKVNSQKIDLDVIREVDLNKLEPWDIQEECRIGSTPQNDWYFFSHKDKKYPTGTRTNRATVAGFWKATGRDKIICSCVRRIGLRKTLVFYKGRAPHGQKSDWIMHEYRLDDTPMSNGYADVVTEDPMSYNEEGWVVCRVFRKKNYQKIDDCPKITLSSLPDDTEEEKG
The conditions noted are these: protein: recombinant; tags: GST; chain copies: 2; dsDNA, one strand shown. The gist of the method: as §1

Another assay deals with T8, GST-VND3 NAC domain (Arabidopsis thaliana, UniProt Q9FH59 12-162).
T8 sequence: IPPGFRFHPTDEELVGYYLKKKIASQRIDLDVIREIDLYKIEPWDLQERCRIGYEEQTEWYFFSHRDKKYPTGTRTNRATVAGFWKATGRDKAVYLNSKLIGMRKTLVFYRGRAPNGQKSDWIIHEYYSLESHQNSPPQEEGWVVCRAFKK
The conditions noted are these: protein: recombinant; tags: GST; chain copies: 2; dsDNA, one strand shown. The gist of the method:
as §1

For another assay, the target named is T9, GST-VND7 NAC domain (Arabidopsis thaliana, UniProt Q9C8W9 9-158).
T9 sequence: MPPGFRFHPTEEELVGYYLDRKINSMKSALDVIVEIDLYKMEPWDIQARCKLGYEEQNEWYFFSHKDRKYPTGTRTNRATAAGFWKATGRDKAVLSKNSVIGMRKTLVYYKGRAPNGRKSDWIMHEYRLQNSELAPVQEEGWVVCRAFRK
The conditions noted are these: protein: recombinant; tags: GST; chain copies: 2; dsDNA, one strand shown. The gist of the method:
as §1

The target of another assay is GST-NTL6(1-168) (Arabidopsis thaliana, UniProt Q9SCK6 1-168). The note with it: protein: recombinant; tags: GST; chain copies: 2; dsDNA, one strand shown. The gist of the method:
as §1

In another assay the target is T10, GST-ANAC019 NAC domain (Arabidopsis thaliana, UniProt Q9C932 14-162).
T10 sequence: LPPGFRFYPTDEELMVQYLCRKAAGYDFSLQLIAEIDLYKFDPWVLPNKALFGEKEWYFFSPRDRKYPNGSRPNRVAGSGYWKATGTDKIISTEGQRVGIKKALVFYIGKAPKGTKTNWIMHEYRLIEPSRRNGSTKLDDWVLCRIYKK
The note with it: protein: recombinant; tags: GST; chain copies: 2; dsDNA, one strand shown. The gist of the method:
as §1

The target in a further assay is T11, GST-NTL8 NAC domain (Arabidopsis thaliana, UniProt Q9XIN7 14-156).
T11 sequence: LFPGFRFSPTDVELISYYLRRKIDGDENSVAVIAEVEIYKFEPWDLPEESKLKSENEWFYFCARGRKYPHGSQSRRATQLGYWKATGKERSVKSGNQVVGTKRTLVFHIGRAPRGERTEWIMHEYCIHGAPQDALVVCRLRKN
The note with it: protein: recombinant; tags: GST; chain copies: 2; dsDNA, one strand shown. The gist of the method: as §1

Another assay deals with GST-WRKY1(266-371) (Arabidopsis thaliana, UniProt Q9SI37 266-371). The note with it: protein: recombinant; tags: GST; dsDNA, one strand shown. The gist of the method:
as §1

Chain of GST-NTL6(1-168) (Q9SCK6 1-168): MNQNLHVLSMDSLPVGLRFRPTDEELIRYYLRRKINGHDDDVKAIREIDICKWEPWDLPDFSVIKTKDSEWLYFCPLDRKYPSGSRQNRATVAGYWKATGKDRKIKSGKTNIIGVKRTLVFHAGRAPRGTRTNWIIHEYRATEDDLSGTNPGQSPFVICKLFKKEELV
Chain of GST-WRKY1(266-371) (Q9SI37 266-371): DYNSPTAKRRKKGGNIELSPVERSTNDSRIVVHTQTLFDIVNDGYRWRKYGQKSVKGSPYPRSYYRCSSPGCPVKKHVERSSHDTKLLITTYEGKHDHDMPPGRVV

In the case of ACGTTACA, the binding signal was 0.354 E-score with GST-ANAC092(1-176); 0.157 E-score in the assay with GST-ANAC055(1-171); 0.244 E-score with GST-ATAF1 NAC domain; 0.404 E-score in assay [1]; 0.23 E-score with GST-NAP(1-166); 0.222 E-score in the assay with GST-NST2(1-184). Also, the results for the binding signal with GST-SND1(1-203), with GST-VND3 NAC domain and with GST-VND7 NAC domain were 0.362 E-score, 0.217 E-score and 0.153 E-score, respectively.
For GTACGCGA, the binding signal stood at 0.245 E-score in the assay with GST-ANAC092(1-176); 0.0563 E-score with GST-ANAC055(1-171); 0.234 E-score with GST-ATAF1 NAC domain; 0.4 E-score in [1]; 0.188 E-score with GST-NAP(1-166); 0.129 E-score with GST-NST2(1-184). The binding signal stood at 0.288 E-score with GST-SND1(1-203), 0.11 E-score in the assay with GST-VND3 NAC domain and 0.133 E-score with GST-VND7 NAC domain.
Consider GTTAAGGA, for which the binding signal with GST-ANAC092(1-176) was determined as 0.116 E-score; with GST-NTL6(1-168), 0.424 E-score; with GST-ANAC019 NAC domain, 0.178 E-score; with GST-ANAC055(1-171), 0.165 E-score; with GST-ATAF1 NAC domain, 0.11 E-score; in [1], 0.0916 E-score. Moreover, the binding signal was determined as 0.16 E-score with GST-NST2(1-184); 0.273 E-score with GST-NTL8 NAC domain; 0.276 E-score with GST-SND1(1-203); 0.176 E-score in the assay with GST-VND3 NAC domain; 0.0559 E-score with GST-WRKY1(266-371).
For AGTTGACG, the binding signal with GST-ANAC092(1-176) worked out at 0.0881 E-score; in the assay with GST-ANAC019 NAC domain, 0.0919 E-score; with GST-ANAC055(1-171), 0.0862 E-score; in the assay with GST-ATAF1 NAC domain, 0.213 E-score; in the assay with GST-NAP(1-166), 0.0554 E-score; with GST-NST2(1-184), 0.107 E-score. Also, the binding signal with GST-SND1(1-203) came out at 0.198 E-score; with GST-VND3 NAC domain, 0.0565 E-score; with GST-WRKY1(266-371), 0.43 E-score.
Turning to CACGTTAG, the binding signal amounted to 0.387 E-score with GST-ANAC092(1-176); 0.0916 E-score in the assay with GST-ANAC055(1-171); 0.13 E-score in the assay with GST-ATAF1 NAC domain; 0.412 E-score in assay [1]; 0.0974 E-score with GST-NAP(1-166); 0.117 E-score with GST-NST2(1-184). Moreover, the binding signal in the assay with GST-SND1(1-203) was found to be 0.237 E-score; with GST-VND3 NAC domain it was 0.164 E-score; with GST-VND7 NAC domain, 0.0853 E-score.
For the sequence AATACTTA, the binding signal was 0.405 E-score in the assay with GST-NTL6(1-168); 0.135 E-score in the assay with GST-ANAC019 NAC domain; 0.162 E-score with GST-ANAC055(1-171); 0.254 E-score with GST-ATAF1 NAC domain; 0.104 E-score in [1]; 0.0916 E-score with GST-NST2(1-184). The binding signal came to 0.0845 E-score with GST-NTL8 NAC domain, 0.0985 E-score with GST-SND1(1-203), 0.187 E-score in the assay with GST-VND3 NAC domain and 0.0602 E-score with GST-VND7 NAC domain.
For AATGCGTA, the binding signal in the assay with GST-ANAC092(1-176) turned out to be 0.371 E-score; with GST-ANAC055(1-171) it was 0.0991 E-score; with GST-ATAF1 NAC domain, 0.142 E-score; in assay [1], 0.387 E-score; with GST-NAP(1-166) it was 0.183 E-score; with GST-NST2(1-184), 0.212 E-score. For the same sequence, the binding signal with GST-SND1(1-203) turned out to be 0.414 E-score; with GST-VND3 NAC domain it was 0.148 E-score; in the assay with GST-VND7 NAC domain, 0.118 E-score.
Regarding ATTTCTTA, the binding signal with GST-NTL6(1-168) is 0.409 E-score; with GST-ANAC055(1-171), 0.0799 E-score; in the assay with GST-ATAF1 NAC domain, 0.19 E-score; in assay [1], 0.185 E-score; with GST-NST2(1-184) it was 0.126 E-score; with GST-SND1(1-203) it was 0.225 E-score. In addition, the binding signal with GST-VND3 NAC domain came to 0.0914 E-score; with GST-VND7 NAC domain it was 0.148 E-score.
